Test results from ChEMBL document CHEMBL3433997, “St. Jude Leishmania screening dataset” (2016).

target: Glucose transporter (Leishmania mexicana) (UniProt O61059); experiment: ST_JUDE_LEISH: Cytotoxicity at 2uM final concentration against transgenic Leishmania Mexicana promastigotes LmGT2 that are glucose transport deficient and complemented with the L. Mexicana glucose transporter 2. Activity is measured by DNA content using SYBR green in vitro; format: functional

Row | SMILES | inhibition [%]
1 | O=C(Nc1ccccc1)N1CCOC(CCN2CCC(F)(F)CC2)(c2ccc(Cl)c(Cl)c2)C1 (stereo not given) | 1.24
2 | COc1ccc(-c2cccc(NC(=O)c3cccc(C#N)c3)c2)cc1CN1CCNCC1 | 10.6
3 | COc1ccc(CCn2c(=N)c(C(=O)NCc3ccc(C)cc3)cc3c(=O)n4ccccc4nc32)cc1 | 3.95
4 | NC(=O)c1cccc(Nc2nccc(Nc3ccc(Oc4cccc(Cl)c4)c(Cl)c3)n2)c1 | 7.71
5 | CC(=O)Nc1ccc(CN2CCC(NC(=O)c3ccc(-c4cccc(Cl)c4)s3)CC2)cc1 | 2.8
6 | O=C(Nc1cccc(CN2CCN(C(=O)c3cccc(F)c3)CC2)c1)c1cccs1 | -0.67
7 | OC(CNc1ccnc(Nc2cccc(Cl)c2)n1)c1cccc(C(F)(F)F)c1 (stereo not given) | 4.06
8 | Cc1cccc2nc(-c3ccc(-c4ccc(CN5CCC(C(N)=O)CC5)cc4)cc3)[nH]c12 | 5.21
9 | CCN(CC)CCCC(C)Nc1ccnc2ccc(OC)cc12 (stereo not given) | 8.52
10 | Cc1cc(CN2CCC(C(=O)Nc3ccc(-c4nc5ccccc5[nH]4)cc3)CC2)oc1C | 2.24
11 | COc1cc(Nc2nc(N)c3cc(OC)c(OC)cc3n2)cc(OC)c1 | 3.12
12 | Cc1nc(N)nc(N)c1-c1ccc(Br)c([N+](=O)[O-])c1 | 2.4
13 | CN(C)CCCOc1cc(NC(=O)Nc2ccc(-c3ccncc3)c3ccccc23)ccc1I | 7.69
14 | O=C(Nc1cccc(CN2CCCN(Cc3ccsc3)CC2)c1)c1ccc(Cl)c(Cl)c1 | -2.87
15 | COc1cc(C=NN=c2cc(C)[nH]c3ccccc23)cc(OC)c1OC | 1.6
16 | Cc1ccc2[nH]c(C3CCCNC3)c(-c3ccncc3)c2c1 (stereo not given) | 8.51
17 | CC(C)c1sc(N2CCN(C)CC2)nc1C(=O)NCCc1ccc(Br)cc1 | 2.14
18 | Oc1ccc(CCCc2cc(Oc3c(I)cc(CCc4ncc[nH]4)cc3I)ccc2O)cc1 | -1.55
19 | COc1ccc(C(C)Nc2nc(N)c3cc(OC)c(OC)cc3n2)cc1 (stereo not given) | 4.42
20 | O=C(Cc1ccccc1)NC(CCN1CCC(O)(c2cccc(C(F)(F)F)c2)CC1)c1ccc(Cl)c(Cl)c1 (stereo not given) | 0.53

Row | SMILES | inhibition [%]
21 | O=C(/C=C/c1ccc(Cl)c(Cl)c1)NCCCCCN1CCC(NC(=S)Nc2ccc(Cl)cc2)CC1 | 6.39
22 | Cc1cc(N/N=C/c2cccc([N+](=O)[O-])c2)c2ccc(F)cc2n1 | 0.94
23 | CN(C)Cc1cccc(-c2ccc(Nc3nccc(NCC(O)c4ccccc4)n3)cc2)c1 (stereo not given) | 3.53
24 | O=C(/C=C/c1ccc(Cl)c(Cl)c1)NCCCCN1CCCN(C(=O)Nc2ccc(Cl)c(Cl)c2)CC1 | -1.91
25 | COc1ccc2nc3cc(Cl)ccc3c(NCCCCN3CCNCC3)c2c1 | 3.51
26 | O=C(/C=C/c1cccc(C(F)(F)F)c1)NCCCCCN1CCC(c2c[nH]c3ccccc23)CC1 | 1.4
27 | CCOc1ccc2c(=NN=Cc3ccccc3F)cc(C)[nH]c2c1 | -0.43
28 | CCc1nc2nc(C)cc(Nc3ccc(F)c(Cl)c3)n2n1 | -1.67
29 | CC(C)N1CCN(CCCCNc2c3ccccc3nc3ccccc23)CC1 | 22.3
30 | Cc1cccc(N2C(N)=NC(N)=NC2(C)C)c1C | 1.09
31 | CCN(CC)CCNc1cc(C)nc(NC(=N)Nc2ccc(Cl)cc2)n1 | 5.89
32 | O=C(Nc1ccc(C(F)(F)F)cc1)c1ccc(S(=O)(=O)NC2CCN(CC3CCCCC3)CC2)cc1 | -1.52
33 | CCN(CC)CCN(Cc1ccc(-c2ccc(C(F)(F)F)cc2)cc1)C(=O)Cn1c(CCc2cccc(F)c2F)cc(=O)cc1-c1ccccc1 | -1.71
34 | O=C1Nc2cccc3c2C1(CCCN1CCC(c2c[nH]c4cc(C(F)(F)F)ccc24)CC1)CCC3 (stereo not given) | -0.71
35 | CN(C)c1ccc(C=C2SC(=N)N(c3nccs3)C2=O)cc1 | 4.86
36 | CN1CCCN(Cc2cccc(-c3cccc(NC(=O)c4ccc(Cl)cc4)c3)c2)CC1 | 3.68
37 | Cc1nn(-c2cccc(C(F)(F)F)c2)c2sc(C(=O)NC3CCN(C(C)C)CC3)cc12 | 1.61
38 | COc1ccccc1N1CCN(CCCCNC(=O)c2ccc(NC(=O)c3ccc(OC(F)(F)F)cc3)cc2)CC1 | 1.25
39 | COc1ccc(OC)c(-c2cccc(-c3cccc(NC(=O)c4ccc([N+](=O)[O-])o4)c3)n2)c1 | 3.3
40 | CC(C)Cc1nc(N2CCOCC2)c2nnn(Cc3ccccc3)c2n1 | 1.84
